Assay outcomes: PubChem, several laboratories
In the library only some 4.6% were active in any assay of this set; here they are far more common.
SKKanGAS inh – SKKanGAS growth inhibition | S. pyogenes SKKanGAS, kanamycin growth, BacTiter-Glo, 6 h | 1.3% of 300,000 active | inhibition, % at 7.5 µM;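 active = mean replicate score, as percent of positive control median, at least 50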;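 also: strain carries kanamycin resistance gene driven by streptokinase promoter and grows in 40 µg/ml kanamycin; loss of luminescence reflects streptokinase promoter inhibition or plain growth inhibition; 0% = median of DMSO wells and 100% = positive control at its reference dose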
tim10-1 inh – growth inhibitors of tim10-1 mutant yeast; inhibition, % at 20 µM; 2.2% of 330,000 active; S. cerevisiae tim10-1 ts strain growth, BacTiter-Glo, 24 h;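 active = inhibition of at least 40%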;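 also: mutant grown at 25 °C; 0% = DMSO wells with yeast and 100% = wells holding no yeast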
NALP3 yeast inh – blocks the NALP3 inflammasome reconstituted in yeast | Yeast reconstituted NLRP3/ASC/caspase-1, beta-gal luminescence, 24 h | inhibition, % at 10 µM | 0.39% of 330,000 active;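 active = inhibition of 50% or more; inactive = inhibition below 50%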;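 also: plate controls were induced DMSO wells for no effect and uninduced yeast grown without galactose for full effect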
TIM10 inh – growth inhibitors of TIM10 yeast strain. S. cerevisiae TIM10 strain growth, BacTiter-Glo luminescence, 24 h. inhibition, % at 10 µM. 1.4% of 330,000 active. AID 463195;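 active = inhibition of 40% or more at the single tested concentration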;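 also: wild-type TIM10 isogenic control strain grown at permissive 25 °C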
tim23-1 inh – growth inhibitors of tim23-1 mutant yeast. S. cerevisiae tim23-1 growth, BacTiter-Glo luminescence, 24 h. inhibition, % at 20 µM. 1.3% of 330,000 active;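 active = growth inhibition of the mutant yeast at or above 50%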;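 also: temperature-sensitive mutant grown at 25 °C; plate controls were DMSO-treated mutant yeast for no effect and medium wells lacking yeast for full effect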
NALP3 confirm – confirmation of NALP3 inhibitors in yeast; shares compounds with NALP3 yeast inh; yeast expressing human NALP3, luminescence; inhibition, % at 10 µM; 81% of 1,300 active; in the data active = inhibition above about 48%
Casp1-ASC yeast – caspase-1-ASC yeast counter-screen hit; shares compounds with NALP3 yeast inh; yeast expressing Caspase-1-ASC, luminescence counter screen; inhibition, % at 10 µM; 66% of 1,000 active
NALP3 yeast rt – yeast NALP3 inhibition, confirmed on retest | shares compounds with NALP3 yeast inh | yeast expressing human NALP3, luminescence read-out | inhibition, % at 10 µM | 53% of 1,000 active | AID 488794
tim10-1 conf – tim10-1 yeast growth inhibition, confirmed; shares compounds with tim10-1 inh; S. cerevisiae tim10-1 ts strain growth, BacTiter-Glo, 24 h; inhibition, % at 20 µM; 56% of 7,400 active; AID 463213;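 active = inhibition of yeast growth at or above a set limit in either of two repeat tests at 20 µM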;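 also: tim10-1 mutant grown at permissive 25 °C to find synthetic lethal compounds; 0% = DMSO yeast wells and 100% = medium wells without yeast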
TIM10 conf – TIM10 yeast growth inhibition, confirmed; shares compounds with TIM10 inh; S. cerevisiae tim10 strain growth, BacTiter-Glo luminescence, 24 h; inhibition, % at 10 µM; 63% of 4,600 active;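 active = inhibition of yeast growth at or above a set limit in either of two replicates at 10 µM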;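 also: this counterscreen used the strain with wild-type TIM10; 0% = yeast with DMSO and 100% = medium wells lacking yeast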
tim23-1 confirm – confirmation of tim23-1 mutant yeast growth inhibitors; AID 463218; shares compounds with tim23-1 inh; S. cerevisiae tim23-1 growth, BacTiter-Glo luminescence, 24 h; inhibition, % at 20 µM; 83% of 4,400 active;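 active = inhibition above about 39% in either of two replicate wells at 20 µM, limit read from the data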;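 also: temperature-sensitive tim23-1 mutant grown at 25 °C; 0% = DMSO wells with yeast and 100% = medium wells without yeast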
* hit, by the source's call; . = no result given. Rule as the data show it, unless noted: active = inhibition above about 50%; inactive = the rest.

SMILES	SKKanGAS inh	tim10-1 inh	NALP3 yeast inh	TIM10 inh	tim23-1 inh	NALP3 confirm	Casp1-ASC yeast	NALP3 yeast rt	tim10-1 conf	TIM10 conf	tim23-1 confirm
CC1CCCCN1C(=O)c1c([N+](=O)[O-])cnn1C (configuration not stated)	-10	-1	14	-4	-8	.	.	.	.	.	.
Cc1occc1C(=O)N/N=C/C=C\c1ccccc1[N+](=O)[O-]	3	6	3	3	9	.	.	.	.	.	.
Cn1c2c(c(=O)n(C)c1=O)C(C(F)(F)F)(C(F)(F)F)N=C(c1ccc(Cl)cc1)N2	15	61*	54*	33	59*	92*	77*	88*	59*	.	51*
CCN(CC)c1ccc(/C=C2\SC(=O)N(C(C)C)C2=O)o1	-4	62*	52*	57*	60*	44	56*	49	44*	64*	74*
CC(C)(C)n1cnc2cc(NC(=O)c3cccs3)ccc21	13	25	57*	61*	53*	74*	60*	45	.	55*	71*
Cc1nc(Nc2nc3c(c(=O)[nH]2)CCC3)nc2ccccc12	23	60*	77*	83*	64*	71*	47	41	72*	75*	62*
FC(F)(F)c1cccc(NC(=S)NC(c2ccccc2)c2ccccc2)c1	12	.	.	.	.	.	.	.	.	.	.
O=C(Cc1csc(NC(=O)Nc2ccc(Cl)cc2)n1)NCc1cccnc1	48	2	8	-1	5	.	.	.	.	.	.
O=C(Nc1cccc(Cl)c1)C1CCCCC1	.	25	50*	33	66*	55*	38	38	.	.	69*
CC(C)(C)n1nc(-c2ccc(Cl)cc2)c2c(N)ncnc21	2	23	88*	50*	63*	94*	95*	90*	.	47*	62*
CC1=C/C(=N\OS(=O)(=O)c2ccccc2)C(C)=CC1=O	.	91*	50	87*	-109	39	.	.	80*	-13	.
O=C(COc1ccc(-c2ccccc2)cc1)N/N=C/c1ccccc1Br	19	2	14	-6	12	.	.	.	.	.	.
Cc1ccc(Sc2ccc(NC(=O)CCl)cc2)c(C)c1	-8	39	58*	59*	37	69*	78*	58*	.	43*	.
CCCCCCCn1c(=O)c(C(=O)OC)c(N)c2ccccc21	0	28	68*	13	53*	61*	93*	84*	.	.	50*
Cc1cc(N2CCC(C)CC2)n2nc(C)c(-c3ccccc3)c2n1	3	26	-3	38	10	.	.	.	.	.	.
OCCNC(=S)NCCc1ccccc1	0	11	-4	0	8	.	.	.	.	.	.
O=C(COC(=O)c1cc[n+]([O-])cc1)Nc1cccc(F)c1	.	-1	1	7	12	.	.	.	.	.	.
O=C(N/N=C/C(Cl)=C\c1ccccc1)c1cccs1	-7	-27	60*	25	64*	69*	.	.	.	.	64*
CC(C)(C)C1CCC(=NOC(=O)c2ccc(F)cc2)CC1 (configuration not stated)	-11	45*	59*	85*	67*	79*	54*	42	4	83*	62*
Cc1nc2c3cc(F)ccc3n(CCN3CCCCC3)c2s1	-1	17	-12	18	9	.	.	.	.	.	.
